Test results: PubChem BioAssay (Tox21)
Active and inactive are the calls of the source. Unless noted, calls come from the whole dose curve; as a rule, active = well fitted curve in the direction sought with a large enough effect in the repeat runs; inconclusive = weak or mixed curves; inactive = no such curve, though single readings can be large; an effect the other way counts as inactive or inconclusive.

Assays:
[1] = qHTS assay to identify small molecule antagonists of the thyroid receptor (TR) signaling pathway - cell viability counter screen (AID 743064); note: nearly all actives have a fitted effect of over 50% in size
Outline: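 Viability of T3-stimulated (1 nM final) GH3.TRE-Luc cells is measured by CellTiter-Fluor fluorescence after 23.5 h compound exposure at 37 °C plus 30 min reagent incubation.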

[2] = qHTS assay to identify small molecule antagonists of the thyroid receptor (TR) signaling pathway (AID 743065); note: nearly all actives have a fitted effect of over 55% in size
Outline: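 GH3.TRE-Luc rat pituitary cells (two TREs driving luciferase) were dosed with compound, then stimulated with 1 nM T3 (final) for 23.5 h at 37 C. ONE-Glo luminescence was the read-out, with CellTiter-Fluor fluorescence as the cytotoxicity counter-screen.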

[3] = qHTS assay to identify small molecule antagonists of the estrogen receptor alpha (ER-alpha) signaling pathway - cell viability counter screen (AID 743074; calls by dose curve;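 note: HEK293 cells carrying ER-alpha-UAS-bla reporter stimulated with 17beta-estradiol; nearly all actives have a fitted effect of over 45% in size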)
[4] = target: Estrogen receptor (Homo sapiens) (UniProt P03372); assay: qHTS assay to identify small molecule agonists of the estrogen receptor alpha (ER-alpha) signaling pathway (AID 743075; calls by dose curve;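 note: HEK293 GripTite cells with ER-alpha and UAS-driven beta-lactamase reporter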)
Sequence of Estrogen receptor (Homo sapiens) (P03372 whole entry, looked up): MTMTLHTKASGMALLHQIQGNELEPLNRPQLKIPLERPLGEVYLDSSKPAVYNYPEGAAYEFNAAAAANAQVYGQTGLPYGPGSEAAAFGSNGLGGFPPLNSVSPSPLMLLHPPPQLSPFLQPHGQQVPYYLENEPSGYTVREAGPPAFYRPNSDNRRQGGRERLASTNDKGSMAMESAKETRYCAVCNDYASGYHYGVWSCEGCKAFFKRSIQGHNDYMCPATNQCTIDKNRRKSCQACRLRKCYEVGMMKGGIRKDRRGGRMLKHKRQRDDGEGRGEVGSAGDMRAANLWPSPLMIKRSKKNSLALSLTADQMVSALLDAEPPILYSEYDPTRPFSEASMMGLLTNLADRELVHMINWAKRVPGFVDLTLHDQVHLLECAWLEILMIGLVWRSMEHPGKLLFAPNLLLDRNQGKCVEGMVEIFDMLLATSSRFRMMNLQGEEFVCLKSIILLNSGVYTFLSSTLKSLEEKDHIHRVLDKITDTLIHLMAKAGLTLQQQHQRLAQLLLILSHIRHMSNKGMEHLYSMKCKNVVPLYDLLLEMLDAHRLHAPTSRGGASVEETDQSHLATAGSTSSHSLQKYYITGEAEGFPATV

[5] = target: Estrogen receptor (Homo sapiens) (UniProt P03372); assay: qHTS assay to identify small molecule agonists of the estrogen receptor alpha (ER-alpha) signaling pathway using the BG1 cell line (AID 743079); details: BG1Luc4E2 cells, ERE-luciferase agonist, 22 h; activation: at 70.3 µM (top of the series); note: nearly all actives have a fitted effect of over 20% in size
[6] = qHTS assay to identify small molecule antagonists of the estrogen receptor alpha (ER-alpha) signaling pathway using the BG1 cell line (AID 743080; calls by dose curve;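 note: BG1 cells stimulated with 17beta-estradiol alongside compound; nearly all actives have a fitted effect of over 25% in size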)
Outline: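 BG1-Luc-4E2 cells (endogenous full-length ER-alpha, stable 4×ERE-luciferase) were starved 5 days in phenol-red-free medium with 10% charcoal-stripped FBS, plated 24 h, then given compound plus 17beta-estradiol for 21.5 h at 37 C; ONE-Glo luminescence read after 30 min.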

[7] = qHTS assay to identify small molecule antagonists of the estrogen receptor alpha (ER-alpha) signaling pathway using the BG1 cell line - cell viability counter screen (AID 743081);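 note: compound given together with 17beta-estradiol as the ER stimulus; nearly all actives have a fitted effect of over 45% in size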
Aromatase (Homo sapiens) = Aromatase (Homo sapiens) (UniProt P11511); assay: qHTS assay to identify aromatase inhibitors (AID 743083); note: nearly all actives have a fitted effect of over 55% in size
Sequence of Aromatase (Homo sapiens) (P11511 whole entry, looked up): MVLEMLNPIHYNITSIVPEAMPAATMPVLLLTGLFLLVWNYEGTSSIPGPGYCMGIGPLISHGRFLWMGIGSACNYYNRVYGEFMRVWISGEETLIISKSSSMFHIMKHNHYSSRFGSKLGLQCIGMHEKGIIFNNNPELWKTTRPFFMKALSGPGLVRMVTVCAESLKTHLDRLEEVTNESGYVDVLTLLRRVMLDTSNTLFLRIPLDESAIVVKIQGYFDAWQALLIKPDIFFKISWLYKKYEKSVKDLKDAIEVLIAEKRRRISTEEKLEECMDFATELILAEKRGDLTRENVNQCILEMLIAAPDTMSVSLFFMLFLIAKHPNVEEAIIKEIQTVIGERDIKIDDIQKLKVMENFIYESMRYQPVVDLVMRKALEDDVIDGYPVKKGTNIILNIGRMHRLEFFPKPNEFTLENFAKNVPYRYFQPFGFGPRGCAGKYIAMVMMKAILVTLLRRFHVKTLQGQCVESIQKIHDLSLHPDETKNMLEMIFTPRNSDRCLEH

[8] = target: Estrogen receptor (Homo sapiens) (UniProt P03372); assay: qHTS assay to identify small molecule antagonists of the estrogen receptor alpha (ER-alpha) signaling pathway (AID 743069; active = well fitted curve in the direction sought with a large enough effect in the signal ratio in the repeat runs, not every such curve was filed as active; inconclusive = weak or mixed curves, or effect the other way; inactive = no such curve, though single readings can be large or run the other way; the % refers to the signal ratio)
Outline: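 Beta-lactamase FRET fluorescence is read after 2 hr at room temperature with LiveBLAzer B/G substrate. Before that, ER-alpha-bla HEK293 cells sit 4 hr after plating, then receive compound plus 17beta-estradiol and incubate 18 hr at 37C.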
Potency is the fitted concentration of half-maximal effect.

Row | Structure (SMILES) | Potency [1] | Potency [2] | Potency [3] | Potency [4] | Potency [5] | Potency [6] | Potency [7] | Potency (Aromatase (Homo sapiens)) | Potency [8]
1 | CCc1ccc2c(c1)N(CC(C)CN(C)C)c1ccccc1S2 (configuration not stated) | 11.9 µM (active) | 11.9 µM (active) | inactive | inactive | inactive | inactive | inactive |  | 
2 | CC[C@@H](C(=O)[C@@H](C)[C@@H](O)[C@H](C)[C@@H]1O[C@@H]([C@@H](CC)C(=O)O)CC[C@@H]1C)[C@H]1O[C@]2(C=C[C@@H](O)[C@]3(CC[C@@](C)([C@H]4CC[C@](O)(CC)[C@H](C)O4)O3)O2)[C@H](C)C[C@@H]1C | 0.668 µM (active) | 0.668 µM (active) |  |  |  |  |  | inactive | 
3 | COc1ccc(C[C@H](N)C(=O)N[C@H]2[C@@H](O)[C@H](n3cnc4c(N(C)C)ncnc43)O[C@@H]2CO)cc1 | 11.9 µM (active) | 10.6 µM (active) | inactive | inactive |  |  | 21.1 µM (active) | 11.9 µM (active) | 4.25 µM [inconclusive] (active)
4 | OCCN1CCN(CC/C=C2/c3ccccc3Sc3ccc(Cl)cc32)CC1 | 10.1 µM (active) | 11.4 µM (active) | inactive |  |  |  | inactive | inactive | 
5 | O=C(O[C@H]1CN2CCC1CC2)N1CCc2ccccc2[C@@H]1c1ccccc1 | 23.7 µM (active) | 23.7 µM (active) | inactive |  |  |  | inactive | inactive | 
6 | CC[C@@H](C(=O)O)[C@@H]1O[C@@H]([C@@H](C)[C@H](O)[C@H](C)C(=O)[C@H](CC)[C@H]2O[C@]3(C=C[C@@H](O)[C@]4(CC[C@@](C)([C@H]5CC[C@](O)(CC)[C@H](C)O5)O4)O3)[C@H](C)C[C@@H]2C)[C@@H](C)C[C@@H]1C | 0.15 µM (active) | 0.0944 µM (active) | 0.151 µM (active) | inactive |  |  | 6.68 µM (active) | inactive | 
7 | COc1cc(-c2ccc(-[n+]3nc(-c4ccccc4)nn3-c3ccc([N+](=O)[O-])cc3)c(OC)c2)ccc1-[n+]1nc(-c2ccccc2)nn1-c1ccc([N+](=O)[O-])cc1 | 26.6 µM (active) | 29.8 µM (active) | 4.25 µM (active) |  |  |  |  | 26.6 µM (active) | 
8 | COc1ccc2c(c1)OC(C)(C)C(c1ccccc1)C2c1ccc(OCCN2CCCC2)cc1 (configuration not stated) | 10.6 µM (active) | 9.44 µM (active) |  |  | inactive | inactive | inactive |  | 
9 | Cc1cc(/C=C/c2ccc3cc(N(C)C)ccc3[n+]2C)c(C)n1-c1ccccc1 | 6.39 µM (active) | 4.03 µM (active) |  |  |  |  | 11.4 µM (active) | 7.17 µM (active) | 
10 | CSc1nc2cc(Oc3cccc(Cl)c3Cl)c(Cl)cc2[nH]1 | 13.3 µM (active) | 8.41 µM (active) | 23.9 µM (active) |  |  |  |  | 23.7 µM (active) | 
11 | CN1CCC(CN2c3ccccc3Sc3ccccc32)C1 (configuration not stated) | 10.6 µM (active) | 11.9 µM (active) | inactive | inactive | inactive | inactive | inactive | inactive | 
12 | C#C[C@]1(O)CC[C@H]2[C@@H]3CCC4=C/C(=N/O)CC[C@@H]4[C@H]3CC[C@@]21CC | 29.8 µM (active) | 11.9 µM (active) | inactive | 0.151 µM [inconclusive] (active) | 0.0422 µM (active) |  | inactive | 23.7 µM (active) | 
13 | CC(=O)c1ccc2c(c1)N(CCCN1CCN(CCO)CC1)c1ccccc1S2 | 13.3 µM (active) | 13.3 µM (active) | inactive |  |  | inactive |  |  | 
14 | CO[C@H]1C[C@H](O[C@H]2[C@H](C)O[C@@H](O[C@@H]3/C(C)=C/C[C@@H]4C[C@@H](C[C@]5(C=C[C@H](C)[C@@H](C6CCCCC6)O5)O4)OC(=O)[C@@H]4C=C(C)[C@@H](O)[C@H]5OC/C(=C\C=C\[C@@H]3C)[C@]54O)C[C@@H]2OC)O[C@@H](C)[C@@H]1O | 2.66 µM (active) | 2.66 µM (active) | 16.9 µM (active) | inactive |  |  | 21.1 µM (active) | inactive | 
15 | CN1CCN(CCC=C2c3ccccc3Sc3ccc(S(=O)(=O)N(C)C)cc32)CC1 | 13.3 µM (active) | 8.41 µM (active) |  | inactive | inactive | inactive |  |  | inactive
16 | O=C(Nc1ccc(Br)cc1)c1cc(Br)c(Br)s1 | 18.8 µM (active) | 13.3 µM (active) |  | inactive |  |  | inactive | inactive | 
17 | CC(CN(C)C)CN1c2ccccc2Sc2ccc(C(F)(F)F)cc21 (configuration not stated) | 8.41 µM (active) | 13.3 µM (active) | inactive |  |  |  | inactive |  | 
18 | C=C1C(=O)O[C@H]2[C@H]1CC/C(C)=C\CC[C@@]1(C)O[C@@H]21 | 8.41 µM (active) | 7.5 µM (active) | inactive |  |  | inactive | inactive | 21.1 µM (active) | inactive
19 | CCCCCCCC(=O)CC[C@@H]1[C@@H](C/C=C\CCCC(=O)OC(C)C)[C@@H](O)C[C@H]1O | 21.1 µM (active) | 16.8 µM (active) | 26.8 µM (active) | inactive | inactive | inactive | inactive |  | 
20 | CC(C)N1CCN(c2ccc(OC[C@H]3CO[C@](Cn4cncn4)(c4ccc(Cl)cc4Cl)O3)cc2)CC1 | 6.39 µM (active) | 4.52 µM (active) |  | inactive | inactive |  |  |  | inactive
21 | CC(=O)Oc1cc(C)c(OC(C)=O)c2ccccc12 | 26.6 µM (active) | 23.7 µM (active) | inactive | inactive |  | inactive | inactive | 26.6 µM (active) | 
22 | CC1(S(=O)(=O)O)CC(=O)c2ccccc2C1=O (configuration not stated) | 13.3 µM (active) | 13.3 µM (active) | inactive |  |  | 33.5 µM (active) | inactive | 26.6 µM (active) | 
